The nature of test [1]: NCI Yeast Anticancer Drug Screen. Data for the rad50 strain (AID 155).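 Note: 0% = growth of vehicle-only cultures of the same strain.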 The note with it: S. cerevisiae rad50 strain growth inhibition, active compounds read high; at 50.0 µM unless noted. The gist of the method: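 Genetically altered yeast (DNA repair pathway); compound treatment; growth inhibition vs vehicle ctrl.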
Test [2] is described as follows: NCI Yeast Anticancer Drug Screen. Data for the mec2-1 strain (AID 157). The note with it: S. cerevisiae mec2-1 strain, active compounds read high; at 50.0 µM unless noted. The gist of the method: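 Vehicle-treated cultures served as reference for growth inhibition of compound-exposed mec2-1 yeast.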
Test [3] is described as follows: NCI Yeast Anticancer Drug Screen. Data for the sgs1 mgt1 strain (AID 161).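 Note: 0% = growth of cultures given vehicle only.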 The note with it: S. cerevisiae sgs1 mgt1 strain, active compounds read high; at 50.0 µM unless noted. In outline:
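Inhibition of yeast growth, normalised to vehicle-treated controls, is reported for a strain bearing genetic alterations in DNA damage repair.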

A short description of test [4]: NCI Yeast Anticancer Drug Screen. Data for the cln2 rad14 strain (AID 165).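 Note: 0% = growth equal to vehicle treated cultures.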 The note with it: S. cerevisiae cln2 rad14 strain, active compounds read high; at 50.0 µM unless noted. The gist of the method:
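Each compound was tested on cln2 rad14 yeast. Inhibition of growth was calculated against vehicle-exposed controls.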

Test [5] in a line: NCI Yeast Anticancer Drug Screen. Data for the bub3 strain (AID 167). The conditions noted are these: S. cerevisiae bub3 mutant strain, active compounds read high; at 50.0 µM unless noted. In outline: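 Yeast carrying a defined mutation is treated with each compound, and growth is compared with that of vehicle-exposed cells to give inhibition.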
The nature of test [6]: NCI Yeast Anticancer Drug Screen. Data for the mlh1 rad18 strain (AID 175). The note with it: S. cerevisiae mlh1 rad18 strain growth inhibition, active compounds read high; at 50.0 µM unless noted. In outline: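 Vehicle-treated cultures served as the reference for growth inhibition in a yeast strain carrying DNA damage repair alterations exposed to each compound.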

“And” between values parts separate entries of the source, which are not always exact repeats. Identical values can stand only once. The panel holds about 79,000 compounds, 15% with a hit somewhere; the sample as a whole holds those more often. Unmarked numbers belong to inactive results. The source made the active and inactive calls. Cut-off read from the data, not from the text of the source: active = growth inhibition above about 70%; inactive = the rest.

`Cc1cc2nc3c(C(OC4OC(CO)C(O)C(O)C4O)C(O)CO)nn(-c4ccc(F)cc4)c3nc2cc1C` (stereo not given): the growth inhibition in test [1] is 3.6%; in test [2] it was -6.85%; in test [3], -47.7%; in test [4], 25.6%; in test [5] it was 3.45%; in test [6], 1%.
For the compound `Cc1nc2cnc(=Nc3ccccc3)nc-2n(-c2ccccc2)c1C`, the growth inhibition was -1.15% in test [1]; -1.55% in test [2]; -0.65% in test [3]; 56.9% in test [4]; 5.15% in test [5]; -7.9% in test [6].
Consider `O=C1OC(c2ccccc2)=N/C1=C\c1ccccc1`, for which the growth inhibition in test [1] is -24% and 23.1%; in test [2], -12.6% and 10.6%; in test [3] it was -15.5% and 20.9%; in test [4], -5.7% and -23.2%; in test [5], 3.9% and -15.2%; in test [6] it was -8.7% and 26.8%.
As to `CCCC(=O)N(CCC(C)C)c1ccccc1`, the growth inhibition was -12.6% in test [1]; 6.3% in test [2]; 2.45% in test [3]; 9.9% in test [4]; -9.25% in test [5]; -7.8% in test [6].
For the compound `Nc1ncnc(N)c1NC(=O)c1ccc2ccccc2c1`, the growth inhibition was 8.95% in test [1]; 35.1% in test [2]; -1.55% in test [3]; -1.85% in test [4]; -20.4% in test [5]; -21.4% in test [6].
`Cc1ccc(S(=O)(=O)NC(=O)NC(C)C(=O)O)cc1` (stereo not given): the growth inhibition was -1.15% in test [1]; -5.65% in test [2]; -13.2% in test [3]; 0.2% in test [4]; 2.5% in test [5]; -7.65% in test [6].
Turning to `NC1=NCC(CN2CCCCC2)O1` (stereo not given), the growth inhibition in test [1] is 7.1%; in test [2], 1.8%; in test [3], -4.05%; in test [4] it was -2.4%; in test [5], -8.3%; in test [6] it was 5.9%.
On to `C[N+](C)(C)CC(O)C[N+](C)(C)C`, for which the growth inhibition was 12.1% in test [1]; 6.15% in test [2]; 3.6% in test [3]; -42.1% in test [4]; -3.5% in test [5]; 22.7% in test [6].
With `COC(=O)CCC1(C)C2CCC1(C)/C(=N/O)C2` (stereo not given), the growth inhibition in test [1] is -10.2%; in test [2], 3.15%; in test [3], 2.35%; in test [4], 0.45%; in test [5], -21.1%; in test [6], 6.7%.
For `COC(=O)c1[nH]nc(-c2ccccc2)c1N`, the growth inhibition in test [1] was 11%; in test [2] it was 2.95%; in test [3] it was -12.8%; in test [4] it was -51.8%; in test [5], 17.4%; in test [6] it was 1.9%.
As to `CC(=O)CSc1c(-c2ccccc2)c(=O)n(-c2ccccc2)c(=S)n1-c1ccccc1`, the growth inhibition in test [1] is -3.8%; in test [2], -10.1%; in test [3], -13.2%; in test [4] it was -2.3%; in test [5], -8.5%; in test [6] it was 3.85%.
Take `CCC(=O)OC(CCC1CCCO1)CCC1CCCO1` (stereo not given): the growth inhibition is 11.5% in test [1]; 12.2% in test [2]; 3.75% in test [3]; 12.4% in test [4]; 22.9% in test [5]; -3.55% in test [6].
Take `c1ccc(-c2cn(-c3ccccc3)nn2)cc1`: the growth inhibition in test [1] was -1%; in test [2], -4.5%; in test [3], -13.7%; in test [4], -22.9%; in test [5], -28.8%; in test [6], 0.6%.
Take `Nc1c(N2CCOCC2)c(=O)nc2[nH]/c(=C\c3ccccc3)c(=O)n12`: the growth inhibition in test [1] was 8.5%; in test [2] it was -20.7%; in test [3], 4.75%; in test [4], 22%; in test [5] it was 8%; in test [6], -46.8%.
Consider `Nc1ncnc2c1ncn2C1OC(CO)C(NC(=O)C(N)Cc2ccccc2)C1O` (stereo not given), for which the growth inhibition in test [1] is 7.2%; in test [2] it was -4.7%; in test [3] it was -2.8%; in test [4], -32.3%; in test [5], 2.15%; in test [6], -9.5%.
With `O=C(O)NC(=O)c1cc([N+](=O)[O-])ccc1COC1CCCCO1` (stereo not given), the growth inhibition is 5.95% in test [1]; -0.85% in test [2]; 2.55% in test [3]; -11.7% in test [4]; 14.9% in test [5]; 0.75% in test [6].
For the compound `COc1ccc(NC(C)=O)cc1`, the growth inhibition in test [1] was 24.8%; in test [2] it was 3.2%; in test [3], 2.7%; in test [4], 13.8%; in test [5], 11.8%; in test [6] it was -11.1%.
For the compound `S=c1[nH]nc(-c2ccccc2Cl)o1`, the growth inhibition was -47.9% in test [1]; -17.7% in test [2]; -47.8% in test [3]; -21.2% in test [4]; -4.75% in test [5]; -66.2% in test [6].
`NCCCCCN`: the growth inhibition in test [1] was 14.4%; in test [2] it was -1.05%; in test [3], -15.9%; in test [4] it was 12.3%; in test [5] it was -16.7%; in test [6], -1.45%.
For `CN(C(=O)c1ccc([N+](=O)[O-])cc1)C(c1ccco1)P(=O)(c1ccccc1)c1ccccc1` (stereo not given), the growth inhibition in test [1] was 71.1% (active); in test [2], 36.4%; in test [3], 56.5%; in test [4] it was 0.4%; in test [5], 46.2%; in test [6], 26.4%.
Turning to `CC(=O)OC1COC(N2C(=O)C(=O)c3c(C)cc(Cl)nc32)C(OC(C)=O)C1OC(C)=O` (stereo not given), the growth inhibition in test [1] was -22.6%; in test [2], -15.7%; in test [3], -22.4%; in test [4], -24.1%; in test [5] it was -24.1%; in test [6], -8.3%.
As to `CCCc1cc2c(cc1CC#N)OCO2`, the growth inhibition in test [1] was -5.65%; in test [2], 19.4%; in test [3] it was -9.85%; in test [4] it was 2.4%; in test [5] it was -3.25%; in test [6], 17.6%.
As to `OCCN(CCO)c1ncnc2c1sc(=S)n2-c1ccccc1`, the growth inhibition was -0.05% in test [1]; -32.3% in test [2]; 1.15% in test [3]; 7.9% in test [4]; -5.65% in test [5]; 7.5% in test [6].
Consider `O=C(Sc1ccc(Br)cc1)c1ccccc1`, for which the growth inhibition in test [1] was 29.1%; in test [2], 24.2%; in test [3] it was 1.15%; in test [4], 13.2%; in test [5] it was 10.4%; in test [6], 1.25%.
`OCCCCCCCl`: the growth inhibition in test [1] was -28.8%; in test [2], -24.8%; in test [3], -11.6%; in test [4] it was -6.65%; in test [5], -3.05%; in test [6], 3.6%.
As for `Cc1cc(C)[nH]c(=O)c1`, the growth inhibition in test [1] was 9.2%; in test [2] it was 0.75%; in test [3] it was -2.75%; in test [4], 3.8%; in test [5] it was 20.1%; in test [6], 4.4%.
Turning to `CC(=O)OC1OC(COC(c2ccccc2)(c2ccccc2)c2ccccc2)C(OC(C)=O)C(OC(C)=O)C1OC(C)=O` (stereo not given), the growth inhibition was 12.8% in test [1]; -8.6% in test [2]; -6.15% in test [3]; 6.4% in test [4]; 1.7% in test [5]; 24.6% in test [6].
As for `CC1CCC2C(C)C(=O)OC2C2(C)C(=O)C=CC12` (stereo not given), the growth inhibition in test [1] was 11.9%; in test [2], -12.3%; in test [3], 13.7%; in test [4] it was 22.6%; in test [5], 2.7%; in test [6], -27.4%.
With `COc1cc(C(C)=O)ccc1OCOc1ccc(C(C)=O)cc1OC`, the growth inhibition in test [1] was -4.65%; in test [2] it was -23.6%; in test [3], -3.7%; in test [4], -43%; in test [5], 5.95%; in test [6] it was -5.55%.
For the compound `CCCC(=O)OCC1OC(n2cc(F)c(=O)[nH]c2=O)CC1OC(=O)CCC` (stereo not given), the growth inhibition in test [1] is 4.1%; in test [2] it was 7.9%; in test [3], 13.9%; in test [4] it was -4.3%; in test [5], -13.9%; in test [6] it was 10.2%.
With `CC(=O)[C@@]1(O)CC[C@H]2[C@@H]3CC=C4C[C@@H](Cl)CC[C@]4(C)[C@H]3CC[C@@]21C`, the growth inhibition in test [1] is -16.9%; in test [2], 4.85%; in test [3], 13.8%; in test [4], -2.75%; in test [5], 8.5%; in test [6], 7.1%.
In the case of `COc1ccc(OC)c2[nH]c(=O)c(C)nc12`, the growth inhibition was 7.15% in test [1]; 1.85% in test [2]; 5.75% in test [3]; -4.85% in test [4]; 4.35% in test [5]; -4.3% in test [6].
As for `CCN(C(=O)c1ccc(C(=O)N(CC)c2cccc(C)c2)cc1)c1cccc(C)c1`, the growth inhibition in test [1] is -24.4%; in test [2], -3.55%; in test [3] it was -9.85%; in test [4], 8.05%; in test [5] it was 6.15%; in test [6], -1.7%.
Regarding `N#CSc1ccc(NN)cc1`, the growth inhibition in test [1] was 11.2%; in test [2], -2.05%; in test [3], 30.4%; in test [4], -4.65%; in test [5], 33.7%; in test [6] it was 1.55%.
For the compound `CC1=Nc2ccccc2SC2(C1)C(C1COC(C)(C)O1)OC1OC(C)(C)OC12` (stereo not given), the growth inhibition was 7.4% in test [1]; 11.1% in test [2]; 21.1% in test [3]; 21.4% in test [4]; -9.55% in test [5]; 12.8% in test [6].
Turning to `O=C(O)C1=Cc2ccccc2OC1`, the growth inhibition is 2.7% in test [1]; -19.9% in test [2]; -5.55% in test [3]; -27.2% in test [4]; -28.6% in test [5]; -4.7% in test [6].
In the case of `Clc1ccc(N=Nc2nc3ccccc3nc2N=Nc2ccc(Cl)cc2Cl)c(Cl)c1`, the growth inhibition in test [1] is -32.5%; in test [2], -4.6%; in test [3], -13.2%; in test [4] it was 3.25%; in test [5] it was -5.75%; in test [6], 0.55%.
On to `O=C(O)CC(c1ccccc1)C(CC(=O)O)c1ccccc1` (stereo not given), for which the growth inhibition in test [1] is -3.8%; in test [2], 8.75%; in test [3], 17.6%; in test [4], 17.2%; in test [5] it was 5.95%; in test [6], 9.85%.
Consider `BrCC(Br)C1OCCCO1` (stereo not given), for which the growth inhibition in test [1] was 18.4%; in test [2], 18.1%; in test [3], 38.4%; in test [4] it was 22.4%; in test [5], 5.25%; in test [6] it was 34.6%.
With `Nc1ccccc1SC1CC(=O)N(c2ccc3c(c2)OCO3)C1=O` (stereo not given), the growth inhibition was 6.55% in test [1]; 8.85% in test [2]; 20.4% in test [3]; 16.4% in test [4]; 8.35% in test [5]; 16.3% in test [6].

The values are drawn from PubChem BioAssay (NCI).
